# According to PubChem BioAssay (NCATS):
# “And” between values parts separate entries of the source, which are not always exact repeats. Identical values can stand only once. Unmarked numbers belong to inactive results. Results filed as inconclusive are left out. The source made the active and inactive calls. Calls come from the whole dose curve; as a rule, active = well fitted curve in the direction sought with a large enough effect; inconclusive = small, poorly fitted or top-dose-only effect, or another doubt; inactive = no such curve, though single readings can be large; an effect the other way counts as inactive or inconclusive.
# Experiment: qHTS for small molecule inhibitors of Yes1 kinase: Counter Assay (AID 686950);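 note: no kinase present so only ADP-Glo detection of a fixed ADP amount is tested; luminescence from ADP-Glo reporting ADP in a fixed ATP and ADP mixture; 0% = DMSO wells with ATP plus ADP and -100% = ATP-only wells without ADP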
# Conditions: series mostly up to 76.9 µM; activity change, negative = inhibition: at the top concentration
# In short: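 Enzyme-free detection counter-screen: compounds preincubated 20 min in buffer, then 0.08 mM ATP plus 0.02 mM ADP added for 60 min at room temperature; ADP-Glo luminescence. Buffer 50 mM Tris pH 7.5, 10 mM MgCl2, 150 mM NaCl; normalized to ATP+ADP and ATP-only controls.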
Compound,"activity change, negative = inhibition [%]",outcome
O=C(N[C@@H](c1ccccc1)[C@@H]1CCCCN1)c1cccc(C(F)(F)F)c1Cl,1.63,–
CC(C)[C@H](CO)Nc1nc(Nc2ccc(C(=O)O)c(Cl)c2)c2ncn(C(C)C)c2n1,3.55,–
CO[C@@H](C(=O)N1Cc2[nH]nc(NC(=O)c3ccc(N4CCN(C)CC4)cc3)c2C1)c1ccccc1,5.37,–
Cn1cc(C=C2C(=O)Nc3cccnc32)c2ccccc21,-4.75,–
CC1=C(/C=C/C(C)=C/C=C/C(C)=C/C(=O)Nc2ccc(O)cc2)C(C)(C)CCC1,-3.23,–
COc1ncc(-c2ccc3nccc(-c4ccnnc4)c3c2)cc1NS(=O)(=O)c1ccc(F)cc1F,6.18,–
OC[C@H]1O[C@@H](n2cnc3c2NC=NC[C@@H]3O)C[C@H]1O,-3.99,–
COc1cc2ncnc(-n3nc(-c4ccccn4)nc3N)c2cc1OC,1.23,–
O=C(O)CCC1CCC(c2cc(F)ccc2F)(S(=O)(=O)c2ccc(Cl)cc2)CC1 (stereo not drawn),3.43,–
CCOc1ccc(Nc2nc(-c3c(C)nc4ccccn34)cs2)cc1,-3.59,–
O=C1C(Cl)=C(NCCN2CCOCC2)C(=O)c2ncccc21,-1.35,–
NC(CO)(CO)CCc1ccc(Sc2cccc(OCc3ccccc3)c2)cc1Cl,1.96,–
CC(C)(C)COc1ccc(-n2cc(C(=O)O)cn2)cc1C#N,3.9,–
COc1cc2nc(-c3ccc(N4CCN(C)CC4)cc3)nc(NCCN3CCOCC3)c2cc1OC,0.968,–
CO[C@H]1C=CC=C(C)C(=O)NC2=CC(=O)C(NCCN(C)C)=C(C[C@@H](C)C[C@H](OC)[C@@H](O)[C@@H](C)C=C(C)[C@@H]1OC(N)=O)C2=O,-0.276,–
CO[C@H]1C[C@@H]2CC[C@@H](C)[C@@](O)(O2)C(=O)C(=O)N2CCCC[C@@H]2C(=O)O[C@H]([C@H](C)C[C@@H]2CC[C@H](OCCO)[C@H](OC)C2)CC(=O)[C@H](C)C=C(C)[C@@H](O)[C@@H](OC)C(=O)[C@H](C)C[C@H](C)C=CC=CC=C1C,-2.91,–
CC(=O)N(C)C1(c2ccccc2)CCN(CCC[C@]2(c3ccc(Cl)c(Cl)c3)CCCN(C(=O)c3ccccc3)C2)CC1,-4.7,–
CN(C)C1CCN(C(=O)c2ccc(NC(=O)Nc3nc(N4CCOCC4)nc(N4CCOCC4)n3)cc2)CC1,1.35,–
CC(C)(C)C(=O)Oc1ccc2c(c1)nc(NC(=O)c1cccc([N+](=O)[O-])c1)n2CCCO,-7.59,–
CC/C(=C(\c1ccccc1)c1ccc(OCCN(C)C)cc1)c1ccccc1,4.16,–
COc1cc(Nc2ncc(F)c(Nc3ccc4c(n3)NC(=O)C(C)(C)O4)n2)cc(OC)c1OC,–,inactive
CC(C)(C(=O)NCC(F)(F)C(F)(F)F)C(=O)N[C@@H]1C(=O)Nc2ccccc2-c2ccccc21,4.9,–
O=C(O)c1ccc(-c2cc3cccnc3c(-c3ccc4nonc4c3)n2)cc1,0.668,–
CCOC(CN1C(=O)[C@](CC(=O)Nc2ccc(C)cc2)(NC(=O)Nc2ccc(C)cc2)c2ccccc21)OCC,2.33,–
COc1cccc2c1CCCC2CCCN1CCN(C2CCCCC2)CC1 (stereo not drawn),1.78,–
CC(=O)Nc1ccc([C@H](C)C(=O)Nc2ncc(C(C)C)s2)cc1,-0.425,–
CN1CCN(CCOc2cc(OC3CCOCC3)c3c(Nc4c(Cl)ccc5c4OCO5)ncnc3c2)CC1,0.752,–
COc1cc(N2CCC(N3CCN(C)CC3)CC2)ccc1Nc1ncc(Cl)c(Nc2ccccc2S(=O)(=O)C(C)C)n1,5.68,–
Clc1ccc(-c2nc3sccn3c2C=NOCc2ccc(Cl)c(Cl)c2)cc1,-2.56,–

# Experiment: qHTS Assay for Identifying Gametocytocidal Compounds (AID 743244); note: potency is the fitted concentration of half-maximal effect;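 for max response: % is set by controls: 0 for no effect and ±100 for the full control effect; actives lower the fluorescent signal which means gametocytes are killed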
# Conditions: P. falciparum 3D7 stage III-V gametocytes, alamarBlue, 72 h; max response: hits give low values
# In short: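 Late gametocytes (III–V), P. falciparum 3D7; 72 h drug, then 24 h alamarBlue; resazurin reduction read by fluorescence.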
Compound,Potency,max response
O=C(N[C@@H](c1ccccc1)[C@@H]1CCCCN1)c1cccc(C(F)(F)F)c1Cl,18.7 µM (active),–
CC(C)[C@H](CO)Nc1nc(Nc2ccc(C(=O)O)c(Cl)c2)c2ncn(C(C)C)c2n1,–,63.2%
CC1=C(/C=C/C(C)=C/C=C/C(C)=C/C(=O)Nc2ccc(O)cc2)C(C)(C)CCC1,–,-5.25% and -28.8%
COc1ncc(-c2ccc3nccc(-c4ccnnc4)c3c2)cc1NS(=O)(=O)c1ccc(F)cc1F,0.935 µM (active),–
OC[C@H]1O[C@@H](n2cnc3c2NC=NC[C@@H]3O)C[C@H]1O,–,12.6%
O=C(O)CCC1CCC(c2cc(F)ccc2F)(S(=O)(=O)c2ccc(Cl)cc2)CC1 (stereo not drawn),–,-21%
O=C1C(Cl)=C(NCCN2CCOCC2)C(=O)c2ncccc21,–,-156%
CC(C)(C)COc1ccc(-n2cc(C(=O)O)cn2)cc1C#N,–,54.6%
COc1cc2nc(-c3ccc(N4CCN(C)CC4)cc3)nc(NCCN3CCOCC3)c2cc1OC,11.8 µM (active),–
CN(C)C1CCN(C(=O)c2ccc(NC(=O)Nc3nc(N4CCOCC4)nc(N4CCOCC4)n3)cc2)CC1,23.5 µM (active),–
CC(C)(C)C(=O)Oc1ccc2c(c1)nc(NC(=O)c1cccc([N+](=O)[O-])c1)n2CCCO,–,2.9%
CC/C(=C(\c1ccccc1)c1ccc(OCCN(C)C)cc1)c1ccccc1,–,10%
COc1cc(Nc2ncc(F)c(Nc3ccc4c(n3)NC(=O)C(C)(C)O4)n2)cc(OC)c1OC,–,23.2%
CC(C)(C(=O)NCC(F)(F)C(F)(F)F)C(=O)N[C@@H]1C(=O)Nc2ccccc2-c2ccccc21,–,8.7%
O=C(O)c1ccc(-c2cc3cccnc3c(-c3ccc4nonc4c3)n2)cc1,–,33.8%
CC(=O)Nc1ccc([C@H](C)C(=O)Nc2ncc(C(C)C)s2)cc1,–,12.4%
CN1CCN(CCOc2cc(OC3CCOCC3)c3c(Nc4c(Cl)ccc5c4OCO5)ncnc3c2)CC1,18.7 µM (active),–
COc1cc(N2CCC(N3CCN(C)CC3)CC2)ccc1Nc1ncc(Cl)c(Nc2ccccc2S(=O)(=O)C(C)C)n1,4.69 µM (active),–
Clc1ccc(-c2nc3sccn3c2C=NOCc2ccc(Cl)c(Cl)c2)cc1,–,17.5%
